Fold change data for 67 molecules are collected here from PubChem BioAssay AID1259312 (Keith Lab, Institute of Cancer Science, University of …, 2017).

Among all 4,500 compounds or so, about 200 (4.4%) were called active. The list comes from a sample in which actives are over-represented; it also holds similar structures and randomly drawn compounds. Values without a mark were called inactive.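 The calls were made as follows: active = cell survival measured by absorbance rises more than 2.5-fold over infected cells without compound; inactive = the rest.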

This assay is described as follows: survival after telomere uncapping, modulators, primary screen, cell-based (AID 1259312).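 Also: virus expresses mutant telomerase RNA that uncaps telomeres and kills cells; compound added 2 days after infection so exposure lasts 3 days.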 Conditions: HCT116 + Ad-hTR-mut, MTT, 5 d; at 10 µM, active compounds read high.
Take `CC(Sc1ccccc1)C(=O)N[C@@H]1C[C@H]2CC[C@@H]1C2` (some centres not stated): the fold change is -1.09.

In the case of `c1ccc(N=C(Nc2ccccc2)N2CCOCC2)cc1`, the fold change was 1.32.

On to `CC(C)=NNc1nccc2ccccc12`, for which the fold change is -1.17.

In the case of `O=C(C[n+]1ccccc1)c1ccc(Br)cc1`, the fold change was -1.26.

As for `Cc1nc2ccccc2nc1C=O`, the fold change is -2.07.

On to `CC1=C(C2=C(C)C(C(C)C)C3=C(C(=O)C(O)C3O)C2O)C(O)C2=C(C(O)C(O)C2=O)C1C(C)C` (configuration not stated), for which the fold change was -1.99.

`O=[N+]([O-])c1cc(Cl)ccc1NC1CCCCC1`: the fold change was 4.77 (active).

With `O=C(CC1NC(=O)N(C2CCCCC2)C1=O)NCC12CC3CC(CC(C3)C1)C2` (configuration not stated), the fold change is -1.28.

With `Cc1ccc(-c2nnnn2C(C#N)=P(c2ccccc2)(c2ccccc2)c2ccccc2)cc1`, the fold change was 2.78 (active).

On to `Clc1ccc(-c2nc3sc(-c4ccc(Cl)cc4Cl)nc3s2)c(Cl)c1`, for which the fold change is -2.46.

With `O=S(=O)(c1ccc(Oc2ccc(Br)cc2)cc1)N1CCOCC1`, the fold change was -1.23.

With `CN(C)c1ccc(/C=N/c2nccs2)cc1`, the fold change is -1.55.

In the case of `COC(=O)C1=c2s/c(=C/c3ccncc3)c(=O)n2C(c2ccncc2)C(C#N)=C1N` (configuration not stated), the fold change was 1.32.

On to `CS(=O)(=O)Nc1ccc(F)cc1F`, for which the fold change was -1.21.

In the case of `CCCc1nnc(NC(=O)c2ccoc2C)s1`, the fold change was -1.3.

In the case of `Cn1nc(C(F)(F)F)cc1C(=O)O`, the fold change was -1.06.

For `Nn1c(-c2cccs2)nc2ccccc2c1=O`, the fold change is -1.03.

On to `Oc1ccc(Br)c(C=Nc2ccc(-c3ccc(N=Cc4cc(Br)ccc4O)cc3)cc2)c1`, for which the fold change entry is “active”.

As to `Cc1cc(C)c2c(c1)-c1c(ssc1=S)C(C)(C)N2C(=O)c1ccccc1`, the fold change is -2.03.

Regarding `CCc1nnc(NS(=O)(=O)c2ccc(N)cc2)s1`, the fold change is 3.88 (active).

For the molecule `CC(=O)OC1CCC2(C)C(=CCC3C2CCC2(C)C(C(C)O)CCC32)C1` (configuration not stated), the fold change was 3.23 (active).

As to `Cc1[nH]c2ccccc2c1C(=O)C(=O)NC(C)(C)C`, the fold change is -1.22.

As to `Oc1ccc2c(c1)c1c3n2CCNC3CCC1` (configuration not stated), the fold change was -1.09.

In the case of `Nc1nnc(SCc2cccc(CSc3nnc(N)s3)n2)s1`, the fold change was 1.27.

With `O=[N+]([O-])c1cccnc1NCCc1cccs1`, the fold change was -2.56.

In the case of `CS(=O)(=O)Nc1cccc(Cl)c1Cl`, the fold change was -1.31.

For the molecule `CCCCCC(=O)O[C@]1(C(C)=O)CC[C@H]2[C@@H]3CCC4=CC(=O)CC[C@]4(C)[C@H]3CC[C@@]21C`, the fold change is -1.16.

With `CN(c1ccccc1)c1nc(N)nc(CSc2nnc(-c3ccc(F)cc3)n2C)n1`, the fold change was 1.9.

Turning to `O=S(=O)(c1ccc2ccccc2c1)N1CCc2ccccc21`, the fold change is 1.

Consider `N#CC1(C#N)C(c2c(F)cccc2Cl)[C@@H](C(=O)c2ccc(F)cc2)N2c3ccccc3C=C[C@@H]21` (some centres not stated), for which the fold change is 3.43 (active).

In the case of `COC(=O)C1=C(CSCc2ccco2)NC(=O)NC1c1ccc(C)cc1C` (configuration not stated), the fold change was -1.35.

For `Nc1ccc(N2CCOCC2)c(Cl)c1`, the fold change is 4.13 (active).

As to `CNc1oc(/C=C/c2ccccc2)nc1S(=O)(=O)c1ccc(Cl)cc1`, the fold change was -1.12.

Regarding `OCCN=Cc1c(O)ccc2ccccc12`, the fold change result is “inactive”.

`COc1cc(NC(=O)CCC(=O)O)nc(OC)n1`: the fold change is -1.34.

In the case of `N#CC1Cc2cc([N+](=O)[O-])ccc2-c2cc(Cl)cc(Cl)c21` (configuration not stated), the fold change was -3.59.

Take `S=c1[nH]nc(Cc2ccccc2)n1Cc1ccccc1`: the fold change was 1.06.

Consider `S=c1[nH]nc(COc2ccccc2)n1-c1ccccc1`, for which the fold change was 1.72.

Turning to `O=C1CSc2ccc(NC(=O)C3CCCC3)cc2N1`, the fold change is 1.29.

Regarding `Cn1c(=O)oc2ccc(S(=O)(=O)Nc3ccc4c(c3)n(C)c(=O)n4C)cc21`, the fold change was -1.89.

Turning to `O=c1[nH]c(=O)n(-c2ccccc2)c(O)c1/C=C1\C=Nc2ccccc21`, the fold change result is “inactive”.

As to `Cc1nccn1CCC1CCNCC1`, the fold change was 3.27 (active).

Regarding `NNC(=O)C(=O)Nc1nccs1`, the fold change was -2.19.

In the case of `Nc1cccc(S(=O)(=O)N2CCCC2)c1`, the fold change was -1.08.

Take `O=S(=O)(Nc1cc(Cl)cc(Cl)c1)c1ccc(Cl)cc1`: the fold change was 4.93 (active).

Regarding `NCc1cc(C(F)(F)F)cc(C(F)(F)F)c1`, the fold change was -1.11.

Take `Cn1cccc1/C=C(/C#N)C(N)=O`: the fold change is 1.32.

Regarding `Nc1nonc1C(=O)O`, the fold change is -1.12.

As for `O=[N+]([O-])c1ccc(S(=O)(=O)Nc2nc3ccccc3s2)cc1`, the fold change was 1.84.

In the case of `O=C(Nc1ccc(I)cc1)C1CCCN1C(=O)c1cccs1` (configuration not stated), the fold change was 1.51.

Regarding `Cc1cc(C)nc(Nc2ccc(N3CCOCC3)cc2)n1`, the fold change is -1.54.

Regarding `COCc1[nH]nc2c1C1(CCN(C)CC1)C(C#N)=C(N)O2`, the fold change was -1.21.

Regarding `CC(=O)OC[C@H]1O[C@@H](n2ncc(=O)[nH]c2=O)[C@H](OC(C)=O)[C@@H]1OC(C)=O`, the fold change is -1.81.

`CN(C)c1ccc(C=Nc2ccc3[nH]c(=O)[nH]c3c2)cc1[N+](=O)[O-]`: the fold change is -1.64.

On to `Cc1[nH]nc2c1C1(C(=O)Nc3ccccc31)C(C#N)=C(N)O2` (configuration not stated), for which the fold change is 5.1 (active).

For the molecule `O=[N+]([O-])c1cc(Br)cc(C=Nc2ccc(N=Cc3cc(Br)cc([N+](=O)[O-])c3O)cc2)c1O`, the fold change entry is “inactive”.

Take `CCOC(=O)Cc1csc(N)n1`: the fold change is 1.75.

Take `Oc1c(Br)cc(Br)cc1C=Nc1ccc(Cl)c(Cl)c1`: the fold change result is “inactive”.

Consider `C(=N\c1nccs1)/c1ccco1`, for which the fold change was -1.62.

Regarding `O=C(O)C(C(=O)O)C1C=CCC1` (configuration not stated), the fold change was 1.13.

As for `COc1ccc(OC)c(/C=C/c2[nH]c(=O)[nH]c(=O)c2[N+](=O)[O-])c1`, the fold change was 1.29.

For `O=C(c1ccc(COc2ccc(Cl)cc2Cl)o1)n1cc(Br)cn1`, the fold change is -1.16.

With `Cc1[nH]nc2c1C1(CCCCC1)C(C#N)=C(N)O2`, the fold change is -1.09.

Consider `O=C1C=CC(=O)N1c1cc(Cl)cc(Cl)c1`, for which the fold change was -1.38.

As to `O=C(O)CC1CCCCO1` (configuration not stated), the fold change was -1.75.

For the molecule `CN1C2CC(OC(=O)C(CO)c3ccccc3)CC1C1OC12` (configuration not stated), the fold change is 2.65 (active).

In the case of `S=c1n(CN2CCOCC2)nnn1-c1ccccc1`, the fold change is 4.24 (active).
